Measured values: PubChem BioAssay (Tox21)
Several values for one entry are separate records, joined by “and”; a condition that tells them apart may be missing. Equal values may be shown once. Records with an inconclusive call do not appear. Activity calls are given as the source filed them. Unless noted, the call rests on the fitted dose curve; in most records, active means well fitted curve in the direction sought with a large enough effect in the repeat runs; inconclusive means weak or mixed curves; inactive means no such curve, though single readings can be large; an effect the other way counts as inactive or inconclusive.

What was measured:
[1] = target: Thyrotropin-releasing hormone receptor (Homo sapiens) (UniProt P34981); assay: qHTS assay to identify small molecule agonists of the thyrotropin-releasing hormone receptor (TRHR) signaling pathway (AID 1346891; calls by dose curve;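 further: HEK293 cells expressing TRHR with calcium dye readout; series mostly up to about 58 µM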)
Sequence of Thyrotropin-releasing hormone receptor (Homo sapiens) (P34981 whole entry, looked up): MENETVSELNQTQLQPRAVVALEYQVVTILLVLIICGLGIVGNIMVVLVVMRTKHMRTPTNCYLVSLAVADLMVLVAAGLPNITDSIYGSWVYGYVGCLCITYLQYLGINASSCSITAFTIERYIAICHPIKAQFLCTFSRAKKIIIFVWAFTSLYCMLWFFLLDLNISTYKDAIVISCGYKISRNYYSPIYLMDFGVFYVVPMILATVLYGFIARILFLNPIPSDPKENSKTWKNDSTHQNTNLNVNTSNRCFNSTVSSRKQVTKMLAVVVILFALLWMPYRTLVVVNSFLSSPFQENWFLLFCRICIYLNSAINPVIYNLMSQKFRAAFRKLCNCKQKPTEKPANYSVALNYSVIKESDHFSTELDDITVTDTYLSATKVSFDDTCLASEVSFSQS
Method in brief: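 HEK293/TRHR cells, 1500 per well, 18 h 37 °C; Ca dye 2 h 37 °C; pin-tool compound addition (agonist mode); kinetic fluorescence 3 min, 1 s reads; 15 concentrations, triplicate.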

[2] = Caspase-3/7 induction in HepG2 cells by small molecules, qHTS assay (AID 1346978); further: nearly all actives have a fitted effect of over 15% in size; further: potency means the concentration at half of the fitted maximal effect
Method in brief: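 Caspase-3/7 induction was measured by Caspase-Glo 3/7 luminescence (30 min, room temperature) after a 17 hr compound exposure of wild-type HepG2 cells seeded at 2,000 per well and pre-incubated 5 hr.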

[3] = Caspase-3/7 induction in CHO-K1 cells by small molecules, qHTS assay (AID 1346980); further: nearly all actives have a fitted effect of over 15% in size
Method in brief: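 Luminescent Caspase-Glo 3/7 read (30min, room temperature) quantified apoptosis induction. Cells were wild-type CHO-K1, treated with compound for 17hr at 37 C and 5% CO2.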

[4] = target: Nuclear receptor subfamily 1 group I member 2 (Homo sapiens) (UniProt O75469); assay: Human pregnane X receptor (PXR) small molecule agonists, qHTS assay (AID 1346982); further: nearly all actives have a fitted effect of over 35% in size; further: potency means the concentration at half of the fitted maximal effect
Sequence of Nuclear receptor subfamily 1 group I member 2 (Homo sapiens) (O75469 whole entry, looked up): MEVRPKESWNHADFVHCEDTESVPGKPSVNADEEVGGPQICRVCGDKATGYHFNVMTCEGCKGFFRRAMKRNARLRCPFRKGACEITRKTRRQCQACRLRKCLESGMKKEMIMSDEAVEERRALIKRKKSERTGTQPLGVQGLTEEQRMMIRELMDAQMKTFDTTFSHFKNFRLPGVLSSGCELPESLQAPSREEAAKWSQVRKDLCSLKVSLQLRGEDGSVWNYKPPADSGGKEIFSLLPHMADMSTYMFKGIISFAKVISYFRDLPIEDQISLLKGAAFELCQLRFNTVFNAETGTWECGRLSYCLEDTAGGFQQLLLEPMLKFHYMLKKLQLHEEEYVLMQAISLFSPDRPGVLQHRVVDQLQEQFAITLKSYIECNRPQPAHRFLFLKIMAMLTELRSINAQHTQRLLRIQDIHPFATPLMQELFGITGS
Method in brief: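 Reporter HepG2 cells expressing PXR-Luc are cultured in charcoal-stripped FBS (5%), treated with compounds for 24 hr at 37 C, and assayed by ONE-Glo luminescence after 30 min at room temperature.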

[5] = target: Cytochrome P450 2D6 (Homo sapiens) (UniProt P10635); assay: Cytochrome P450 Family 2 Subfamily D Member 6 (CYP2D6) small molecule antagonists: luciferase reporter qHTS assay (AID 1671196); further: nearly all actives have a fitted effect of over 50% in size; further: potency means the concentration at half of the fitted maximal effect; on activity change, negative = inhibition: series mostly up to about 120 µM
Sequence of Cytochrome P450 2D6 (Homo sapiens) (P10635 whole entry, looked up): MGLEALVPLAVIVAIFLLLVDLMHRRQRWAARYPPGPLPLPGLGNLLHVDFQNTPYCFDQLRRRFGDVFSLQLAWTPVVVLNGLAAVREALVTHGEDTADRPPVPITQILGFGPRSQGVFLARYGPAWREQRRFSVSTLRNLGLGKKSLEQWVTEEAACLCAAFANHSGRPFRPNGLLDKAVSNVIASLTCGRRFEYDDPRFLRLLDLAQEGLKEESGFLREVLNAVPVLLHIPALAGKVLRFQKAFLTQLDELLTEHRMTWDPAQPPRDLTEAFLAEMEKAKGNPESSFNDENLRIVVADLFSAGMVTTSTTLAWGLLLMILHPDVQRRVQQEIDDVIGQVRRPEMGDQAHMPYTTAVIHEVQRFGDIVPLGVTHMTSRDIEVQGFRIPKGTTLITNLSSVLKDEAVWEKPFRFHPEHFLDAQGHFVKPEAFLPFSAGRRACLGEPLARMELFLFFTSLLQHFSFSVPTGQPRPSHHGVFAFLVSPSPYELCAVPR
Method in brief: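 Test chemicals meet CYP2D6 plus proluciferin substrate (10 min, RT); NADPH regenerating solution then drives turnover for 1 h. Detection reagent halts the reaction; luminescence measured after 20 min.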

[6] = target: Cytochrome P450 2C19 (Homo sapiens) (UniProt P33261); assay: Cytochrome P450 Family 2 Subfamily C Member 19 (CYP2C19) small molecule antagonists: luciferase reporter qHTS assay (AID 1671197); further: nearly all actives have a fitted effect of over 65% in size; further: potency means the concentration at half of the fitted maximal effect; on activity change, negative = inhibition: series mostly up to about 120 µM
Sequence of Cytochrome P450 2C19 (Homo sapiens) (P33261 whole entry, looked up): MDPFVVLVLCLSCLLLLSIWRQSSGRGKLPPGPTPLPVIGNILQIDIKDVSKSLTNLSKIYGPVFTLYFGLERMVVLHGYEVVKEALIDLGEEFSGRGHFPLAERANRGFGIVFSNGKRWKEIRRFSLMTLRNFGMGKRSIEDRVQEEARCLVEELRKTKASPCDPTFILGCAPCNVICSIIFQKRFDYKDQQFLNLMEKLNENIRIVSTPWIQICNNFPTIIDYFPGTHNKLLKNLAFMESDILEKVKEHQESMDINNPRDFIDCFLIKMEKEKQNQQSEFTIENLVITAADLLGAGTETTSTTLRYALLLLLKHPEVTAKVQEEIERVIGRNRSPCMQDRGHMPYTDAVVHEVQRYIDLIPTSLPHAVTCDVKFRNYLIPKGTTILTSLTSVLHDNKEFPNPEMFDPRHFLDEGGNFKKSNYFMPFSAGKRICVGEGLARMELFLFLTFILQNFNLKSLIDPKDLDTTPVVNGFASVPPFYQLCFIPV
Method in brief: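 Inhibition of CYP2C19 was scored from loss of luminescence in a P450-Glo proluciferin substrate assay, NADPH-started and run 1 h at 37C, with ketoconazole as positive control.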

[7] = target: Cytochrome P450 2C9 (Homo sapiens) (UniProt P11712); assay: Cytochrome P450 Family 2 Subfamily C Member 9 (CYP2C9) small molecule antagonists: luciferase reporter qHTS assay (AID 1671198); further: nearly all actives have a fitted effect of over 50% in size; further: potency means the concentration at half of the fitted maximal effect; on activity change, negative = inhibition: series mostly up to about 120 µM
Sequence of Cytochrome P450 2C9 (Homo sapiens) (P11712 whole entry, looked up): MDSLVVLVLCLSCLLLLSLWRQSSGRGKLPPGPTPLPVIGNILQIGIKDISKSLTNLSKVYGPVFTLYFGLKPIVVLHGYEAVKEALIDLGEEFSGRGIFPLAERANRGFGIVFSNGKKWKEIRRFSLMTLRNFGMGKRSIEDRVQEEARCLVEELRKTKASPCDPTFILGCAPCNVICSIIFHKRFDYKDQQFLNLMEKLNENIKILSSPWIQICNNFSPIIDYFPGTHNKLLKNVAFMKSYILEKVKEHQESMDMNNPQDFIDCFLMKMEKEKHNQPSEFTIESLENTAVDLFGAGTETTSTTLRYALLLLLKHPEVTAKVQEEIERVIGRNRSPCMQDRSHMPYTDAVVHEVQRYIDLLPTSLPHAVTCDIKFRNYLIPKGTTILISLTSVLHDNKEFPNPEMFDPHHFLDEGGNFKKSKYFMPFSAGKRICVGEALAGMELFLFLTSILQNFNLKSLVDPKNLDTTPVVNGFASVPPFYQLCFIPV
Method in brief: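 Enzyme-substrate mix preincubated with compound 10 min at room temperature; reaction started with NADPH regeneration solution, 1 h 37C. Luminescent luciferin product read after 20 min detection reagent.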

[8] = target: Cytochrome P450 1A2 (Homo sapiens) (UniProt P05177); assay: Cytochrome P450 Family 1 Subfamily A Member 2 (CYP1A2) small molecule antagonists: luciferase reporter qHTS assay (AID 1671199); further: nearly all actives have a fitted effect of over 50% in size; further: potency means the concentration at half of the fitted maximal effect; on activity change, negative = inhibition: series mostly up to about 120 µM
Sequence of Cytochrome P450 1A2 (Homo sapiens) (P05177 whole entry, looked up): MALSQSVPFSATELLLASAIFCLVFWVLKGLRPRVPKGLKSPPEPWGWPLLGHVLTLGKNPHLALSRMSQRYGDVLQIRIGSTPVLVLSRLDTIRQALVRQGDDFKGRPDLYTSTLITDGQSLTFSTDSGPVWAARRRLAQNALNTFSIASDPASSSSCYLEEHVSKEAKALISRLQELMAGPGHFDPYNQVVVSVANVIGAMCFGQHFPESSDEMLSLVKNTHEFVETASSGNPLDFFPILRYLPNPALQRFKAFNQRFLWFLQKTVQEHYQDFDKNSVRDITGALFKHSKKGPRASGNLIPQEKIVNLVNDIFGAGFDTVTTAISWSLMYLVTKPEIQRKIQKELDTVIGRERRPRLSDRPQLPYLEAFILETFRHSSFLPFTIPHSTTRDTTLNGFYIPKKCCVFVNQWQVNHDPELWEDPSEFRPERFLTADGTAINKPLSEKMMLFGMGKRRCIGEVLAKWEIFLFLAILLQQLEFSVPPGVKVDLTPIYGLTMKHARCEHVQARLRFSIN
Method in brief: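 Steps: enzyme-substrate mix dispensed; test compounds and furafylline control pinned in; 10 min room temperature; NADPH regeneration solution added, 1 h; reaction stopped with luciferin detection reagent; luminescence read after 20 min.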

[9] = target: Voltage-gated inwardly rectifying potassium channel KCNH2 (Homo sapiens) (UniProt Q12809); assay: Human Ether-a-go-go-Related Gene (hERG) channel small molecule antagonists: fluorescence cell-based qHTS assay (AID 1671200); further: nearly all actives have a fitted effect of over 50% in size; further: potency means the concentration at half of the fitted maximal effect;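 on activity change, negative = inhibition: hERG-expressing U2OS cells given a thallium stimulus after FluxOR II dye loading; series mostly up to about 77 µM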
Sequence of Voltage-gated inwardly rectifying potassium channel KCNH2 (Homo sapiens) (Q12809 whole entry, looked up): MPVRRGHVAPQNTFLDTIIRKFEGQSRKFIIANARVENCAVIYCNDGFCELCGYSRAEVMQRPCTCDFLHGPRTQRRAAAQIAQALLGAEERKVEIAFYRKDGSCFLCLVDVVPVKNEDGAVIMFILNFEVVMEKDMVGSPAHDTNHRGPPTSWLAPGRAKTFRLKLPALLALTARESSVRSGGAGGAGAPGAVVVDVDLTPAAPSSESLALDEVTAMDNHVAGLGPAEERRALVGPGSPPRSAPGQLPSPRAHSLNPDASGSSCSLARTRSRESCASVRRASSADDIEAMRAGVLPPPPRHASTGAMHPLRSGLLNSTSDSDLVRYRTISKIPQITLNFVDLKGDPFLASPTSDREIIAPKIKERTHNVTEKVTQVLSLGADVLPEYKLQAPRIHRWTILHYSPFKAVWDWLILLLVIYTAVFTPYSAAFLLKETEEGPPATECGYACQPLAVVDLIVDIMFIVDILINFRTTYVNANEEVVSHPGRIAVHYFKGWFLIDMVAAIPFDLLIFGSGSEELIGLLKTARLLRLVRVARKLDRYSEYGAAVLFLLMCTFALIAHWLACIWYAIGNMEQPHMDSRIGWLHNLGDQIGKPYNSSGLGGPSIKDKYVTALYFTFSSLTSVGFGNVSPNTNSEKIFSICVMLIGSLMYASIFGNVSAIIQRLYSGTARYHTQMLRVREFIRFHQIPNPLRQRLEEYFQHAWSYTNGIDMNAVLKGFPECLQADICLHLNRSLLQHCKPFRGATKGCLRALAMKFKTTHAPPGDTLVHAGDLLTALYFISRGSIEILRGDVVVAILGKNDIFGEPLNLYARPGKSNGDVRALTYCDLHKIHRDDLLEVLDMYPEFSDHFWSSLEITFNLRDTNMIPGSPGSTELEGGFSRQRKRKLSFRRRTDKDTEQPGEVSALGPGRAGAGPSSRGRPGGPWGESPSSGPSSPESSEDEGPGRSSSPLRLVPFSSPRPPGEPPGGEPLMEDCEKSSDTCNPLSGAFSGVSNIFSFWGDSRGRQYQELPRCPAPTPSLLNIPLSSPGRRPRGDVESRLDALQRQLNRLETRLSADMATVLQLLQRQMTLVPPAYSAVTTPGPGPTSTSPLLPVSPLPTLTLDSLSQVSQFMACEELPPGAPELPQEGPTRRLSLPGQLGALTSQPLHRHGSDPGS
Method in brief: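 Read-out: thallium influx as a surrogate for potassium, tracked as fluorescence (480 nm ex/540 nm em) every second for 2 min after Stimulus Buffer addition in dye-loaded hERG-U2OS cells.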

[10] = Human pregnane X receptor (PXR) small molecule agonists, qHTS cell viability counter screen (AID 1346977); further: nearly all actives have a fitted effect of over 50% in size; further: potency means the concentration at half of the fitted maximal effect
Method in brief: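 Fluorescence read-out (CellTiter-Fluor) of viability in PXR-Luc HepG2 cells, multiplexed with the luciferase agonist read. Compounds in DMSO added after 5hr plating; 24hr total exposure at 37C, 5% CO2.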

[11] = Caspase-3/7 induction in CHO-K1 cells by small molecules, qHTS cell viability counter screen (AID 1346979); further: nearly all actives have a fitted effect of over 35% in size; further: potency means the concentration at half of the fitted maximal effect
Method in brief: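 CHO-K1 wt, 1,500 cells/well; 5hr pre-incubation 37C/5% CO2; compound pin transfer (DMSO); 16hr exposure; CellTiter-Fluor added, 1hr, fluorescence read.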

[12] = Caspase-3/7 induction in HepG2 cells by small molecules, qHTS cell viability counter screen (AID 1346981); further: nearly all actives have a fitted effect of over 30% in size; further: potency means the concentration at half of the fitted maximal effect; on activity change, negative = cytotoxicity: series mostly up to about 92 µM
Method in brief: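 In this quantitative HTS counter screen, compounds delivered in DMSO were left on unmodified HepG2 cells for 16 hr at 37 C. Viability was then determined fluorometrically with CellTiter-Fluor, in parallel with caspase-3/7 induction in the same wells.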

[13] = target: Cytochrome P450 3A4 (Homo sapiens) (UniProt P08684); assay: Cytochrome P450 Family 3 Subfamily A Member 4 (CYP3A4) small molecule antagonists: luciferase reporter qHTS assay (AID 1671201); further: nearly all actives have a fitted effect of over 50% in size; further: potency means the concentration at half of the fitted maximal effect; on activity change, negative = inhibition: series mostly up to about 120 µM
Sequence of Cytochrome P450 3A4 (Homo sapiens) (P08684 whole entry, looked up): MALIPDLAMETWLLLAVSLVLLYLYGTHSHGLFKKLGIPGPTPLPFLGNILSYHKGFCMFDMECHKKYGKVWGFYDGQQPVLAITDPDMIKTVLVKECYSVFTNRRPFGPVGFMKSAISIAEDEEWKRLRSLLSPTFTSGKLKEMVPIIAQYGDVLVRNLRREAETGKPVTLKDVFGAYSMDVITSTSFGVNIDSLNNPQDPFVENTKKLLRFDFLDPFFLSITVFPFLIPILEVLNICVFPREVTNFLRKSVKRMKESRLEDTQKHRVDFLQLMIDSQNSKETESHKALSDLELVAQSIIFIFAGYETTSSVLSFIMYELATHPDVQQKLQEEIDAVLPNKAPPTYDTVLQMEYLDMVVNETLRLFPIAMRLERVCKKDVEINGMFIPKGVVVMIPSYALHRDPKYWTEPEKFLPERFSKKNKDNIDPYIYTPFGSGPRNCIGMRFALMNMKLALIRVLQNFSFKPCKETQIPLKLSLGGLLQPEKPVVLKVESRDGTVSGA
Method in brief: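 Luminescent readout (RLU) proportional to CYP3A4 activity, from luciferin generated off a proluciferin substrate. Enzyme–substrate mix plus compound 10 min at room temp, NADPH regeneration 1 h, detection reagent 20 min.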

[14] = target: Nuclear receptor subfamily 1 group I member 2 (Homo sapiens) (UniProt O75469); assay: CYP3A4 induction through human pregnane X receptor (PXR) by small molecules, qHTS assay (AID 1346984); further: nearly all actives have a fitted effect of over 40% in size; further: potency means the concentration at half of the fitted maximal effect
Method in brief: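 Induction measured in HepG2-based DPX-2 cells co-expressing human PXR and a CYP3A4 promoter-driven luciferase. After a 24-hour compound exposure, cells received CYP3A4 luciferin substrate at 3uM final for 3 hours, and light output was then recorded.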

[15] = target: Nuclear receptor subfamily 1 group I member 2 (Homo sapiens) (UniProt O75469); assay: Human pregnane X receptor (PXR) activation by small molecules, qHTS assay (AID 1346985); further: nearly all actives have a fitted effect of over 40% in size; further: potency means the concentration at half of the fitted maximal effect
Method in brief: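 DPX-2 cells (HepG2 co-transfected with a PXR response element and a CYP3A4-promoter luciferase construct) were seeded at 2,000 per well, rested 5 hr at 37C, then exposed to DMSO-dissolved compounds for 24 hr. Activation was read as luciferase luminescence.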
On the % scale 0 is the no-effect control and ±100 the full control effect.

CCC(Cc1ccccc1)(C(=O)c1ccc(N2CCOCC2)cc1)N(C)C (stereo unspecified)
inactive: Potency [1] | Potency [2] | outcome [3] | Potency [8]
active: Potency [4] 30.6 µM | Potency [5] 7.96 µM | Potency [6] 39.9 µM | Potency [7] 35.6 µM | Potency [9] 13.8 µM

O=C1NCCN1
inactive: Potency [10] | Potency [2] | Potency [11] | outcome [3] | Potency [12] | Potency [4] | Potency [7] | Potency [9] | Potency [13]
active: Potency [5] 21.5 µM | Potency [6] 34.1 µM

NC(=O)Nc1ccc(Cl)cc1
inactive: Potency [10] | Potency [2] | Potency [11] | outcome [3] | Potency [12] | Potency [4] | Potency [9] | Potency [13]
active: Potency [6] 79.3 µM | Potency [8] 31.6 µM

Cc1cnc(C)c(C)n1
inactive: Potency [10] | Potency [2] | Potency [11] | outcome [3] | Potency [12] | Potency [4] | Potency [5] | Potency [6] | Potency [7] | Potency [9] | Potency [13]

Cc1oncc1C(=O)Nc1ccc(C(F)(F)F)cc1
inactive: Potency [10] | Potency [2] | Potency [11] | outcome [3] | Potency [12] | Potency [14] | Potency [9]
active: Potency [4] 12.2 µM and 1.5 µM | Potency [15] 0.708 µM | Potency [5] 31.7 µM | Potency [6] 8.94 µM and 8.71 µM | Potency [7] 25.2 µM and 15.5 µM | Potency [8] 1.59 µM and 911 nM

COCCOC(=O)C1=C(C)NC(C)=C(C(=O)OC/C=C/c2ccccc2)C1c1cccc([N+](=O)[O-])c1 (stereo unspecified)
inactive: Potency [1] | Potency [2] | Potency [9]
active: Potency [12] 29.8 µM | Potency [4] 10.6 µM | Potency [14] 1.58 µM | Potency [15] 1.58 µM | Potency [5] 21.9 µM | Potency [6] 1.55 µM | Potency [7] 0.195 µM | Potency [8] 15.5 µM

Cc1ccc(Nc2nccc(N(C)c3ccc4c(C)n(C)nc4c3)n2)cc1S(N)(=O)=O
active: Potency [4] 2.66 µM | Potency [7] 15.5 µM
inactive: Potency [1] | Potency [2] | outcome [3] | Potency [6] | Potency [8] | Potency [9]

C=CC(C)(C)CC(=O)OC
inactive: Potency [1] | Potency [2] | outcome [3] | Potency [9]
active: Potency [4] 68.8 µM | Potency [6] 35.7 µM | Potency [7] 35.7 µM | Potency [8] 20.1 µM | Potency [13] 63.5 µM

CCn1nc(C)c2c1C(=O)NCC(c1ccc(O)cc1)=N2
active: Potency [7] 44.8 µM | Potency [8] 63.3 µM | Potency [13] 31.7 µM
inactive: Potency [10] | Potency [2] | Potency [11] | outcome [3] | Potency [12] | Potency [5] | Potency [6] | Potency [9]

OCC1CC=CCC1 (stereo unspecified)
inactive: Potency [10] | Potency [2] | Potency [11] | outcome [3] | Potency [12] | Potency [4] | Potency [5] | Potency [6] | Potency [7] | Potency [8] | Potency [9] | Potency [13]

CO[C@@]12[C@H](COC(N)=O)C3=C(C(=O)C(C)=C(N)C3=O)N1C[C@@H]1N[C@@H]12
inactive: outcome [3] | Potency [4] | Potency [15] | Potency [6] | Potency [9]
active: Potency [10] 11.9 µM | Potency [2] 11.9 µM | Potency [11] 13.3 µM | Potency [12] 11.9 µM | Potency [8] 30.9 µM

Cc1ccccc1N1C(=O)c2cc(S(N)(=O)=O)c(Cl)cc2NC1C (stereo unspecified)
active: Potency [4] 5.31 µM
inactive: Potency [10] | Potency [2] | Potency [11] | outcome [3] | Potency [12] | Potency [5] | Potency [6] | Potency [8] | Potency [9]

C=C(C)C(=O)OCCOC(=O)CC(C)=O
inactive: Potency [10] | Potency [2] | Potency [11] | outcome [3] | Potency [12] | Potency [4] | Potency [5] | Potency [6] | Potency [9]

Cc1cc(S(=O)(=O)O)ccc1N=Nc1c(O)ccc2ccccc12
inactive: Potency [2] | outcome [3] | Potency [4] | Potency [9]
active: Potency [10] 24.3 µM | Potency [11] 27.3 µM | Potency [12] 30.6 µM | Potency [5] 39.9 µM | Potency [6] 20 µM | Potency [7] 31.7 µM | Potency [8] 25.2 µM | Potency [13] 39.9 µM

C/C(=N/NC(=O)c1ccncc1)C(=O)O
inactive: Potency [10] | Potency [2] | Potency [11] | outcome [3] | Potency [12] | Potency [4] | Potency [5] | Potency [7] | Potency [8] | Potency [9] | Potency [13]

Fc1c(F)c(F)c(Br)c(F)c1F
inactive: Potency [1] | Potency [11] | outcome [3] | Potency [12] | Potency [4] | Potency [5] | Potency [6] | Potency [7] | Potency [9] | Potency [13]

CCCOCCOCCO
inactive: Potency [10] | Potency [2] | Potency [11] | outcome [3] | Potency [12] | Potency [4] | Potency [6] | Potency [7] | Potency [8] | Potency [9] | Potency [13]

CSc1ccc(Oc2ccc(S(N)(=O)=O)cc2CN(C)C)cc1C
active: Potency [4] 19.3 µM | Potency [6] 35.6 µM | Potency [8] 63.3 µM | Potency [9] 6.92 µM
inactive: Potency [1] | Potency [2] | Potency [13]

C=CCCCCCCCCCCCCCCCC
inactive: activity change, negative = cytotoxicity [10] 0.0327% [at 8.39 µM] | caspase activation [2] -6.49% [at 8.39 µM] | activity change, negative = cytotoxicity [11] 7.02% [at 8.39 µM] | caspase-3/7 activation [3] 0.114% [at 8.39 µM] | activity change, negative = cytotoxicity [12] -1.16% [at 8.39 µM] | activation [4] -1.52% [at 8.39 µM] | activity change, negative = inhibition [6] 5.26% [at 10.5 µM] | activity change, negative = inhibition [7] 3.76% [at 10.5 µM] | activity change, negative = inhibition [8] -11.2% [at 10.5 µM] | activity change, negative = inhibition [9] -0.108% [at 6.97 µM] | activity change, negative = inhibition [13] 6.02% [at 10.5 µM]
